Measured values taken from PubChem BioAssay AID485344 (National Center for Advancing Translational Sciences (NCATS), 2010).
In all, about 340,000 compounds went through this assay and about 6,900 (2%) were called active. No stated cut-off is given here; in the data, active means inhibition above about 30%; inactive means below that, where a call was filed. For the sample, actives were picked, then their nearest neighbours and some compounds at random.

Biological target: D(2) dopamine receptor (Homo sapiens) (UniProt P14416)
Test: HTS Assay for Allosteric Antagonists of the Human D2 Dopamine Receptor: Primary Screen for Antagonists; further: 0% is about no effect
Details: HEK293 TREx D2 cells, calcium flux, dopamine EC80; at 10 µM; active compounds read high
How it was run: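 Tetracycline-induced HEK293 T-REx cells expressing D2 force-coupled to calcium signalling were dye-loaded, exposed to compound for 180 s, then challenged with an EC80 of dopamine; calcium flux was followed kinetically for a further 180 s.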

Chain of D(2) dopamine receptor (Homo sapiens) (P14416 whole entry, looked up): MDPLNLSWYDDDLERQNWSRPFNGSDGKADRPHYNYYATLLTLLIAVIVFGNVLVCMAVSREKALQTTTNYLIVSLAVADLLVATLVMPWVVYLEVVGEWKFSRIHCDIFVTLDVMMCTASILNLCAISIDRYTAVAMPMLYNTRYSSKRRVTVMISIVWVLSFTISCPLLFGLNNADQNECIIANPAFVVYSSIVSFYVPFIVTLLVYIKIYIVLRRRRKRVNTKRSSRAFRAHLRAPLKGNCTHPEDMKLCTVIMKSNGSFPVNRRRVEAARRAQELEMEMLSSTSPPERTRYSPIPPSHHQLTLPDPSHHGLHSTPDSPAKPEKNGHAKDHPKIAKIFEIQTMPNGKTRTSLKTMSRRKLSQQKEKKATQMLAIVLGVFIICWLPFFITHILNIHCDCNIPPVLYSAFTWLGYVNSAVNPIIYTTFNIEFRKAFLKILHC

inhibition, active:
COc1ccc(CCNCc2c(-c3ccccc3)n(C)c3ccccc23)cc1 45.6%
c1ccc(-c2cnc(CN3CCN(c4ccccc4)CC3)o2)cc1 77.7%
OC(COc1ccc(F)cc1Cl)CN1CCc2ccccc2C1 (configuration not stated) 68.3%
CCN(C(=O)COC(=O)/C=C/c1nc2ccccc2s1)C1CCS(=O)(=O)C1 (configuration not stated) 31.7%
O=C(NC(=S)N1CCN(Cc2ccccc2)CC1)c1ccccc1 31.2%
Cn1c(=O)[nH]c(=O)c2c1nc(N(CCO)Cc1ccccc1)n2Cc1ccccc1Cl 73.5%
Cc1ccnc(Nc2nc3ccccc3s2)n1 39.5%
Cc1c(CN2CC[C@@H](N3CCN(c4ccccn4)CC3)[C@H](O)C2)[nH]c2ccc(F)cc12 51.4%
CSCCC(NC(=O)c1ccc(Cl)cc1Cl)C(=O)NNC(=O)c1csc(N2CCOCC2)n1 (configuration not stated) 33.7%
O=C(Nc1ccc2cn[nH]c2c1)c1ccc(S(=O)(=O)N2CCOCC2)cc1 30.5%
c1ccc2cc3[nH]c(CN4CCCCC4)nc3cc2c1 58.4%

inhibition, inactive:
CC(=O)Nc1cccc(/C(C)=N/NC(=O)c2c(-c3ccccc3Cl)noc2C)c1 -13%
Nc1nc(SC23CC4CC(CC(C4)C2)C3)ns1 -8.79%
CC(=O)Nc1ccc(N2C(=O)C3C4C=CC(CC4)C3C2=O)cc1 (configuration not stated) 2.36%
COc1ccc(NC(=O)CSc2nc(C)cs2)cc1 7.3%
CCOc1ccc(CC(=O)NCCS(=O)(=O)N2CCN(c3ccccc3)CC2)cc1 -11.3%
C=C(C)CNc1cc(S(=O)(=O)N2CCOCC2)ccc1Oc1ccccc1 -1.1%
CC(=O)N(C)c1ccc(NC(=O)Nc2cccc3ccccc23)cc1 11.1%
CCCN(CC1CC1)C(=S)NC(=O)c1ccccc1Br 6.85%
COc1ccc(CN2CC(C(=O)NCCc3ccc(Cl)cc3)CC2=O)cc1 (configuration not stated) 4.69%
CCC(C(=O)N1CCN(S(=O)(=O)c2sc(C(=O)O)c(C)c2C(=O)O)CC1)c1ccccc1 (configuration not stated) 14.8%
Cc1ccc(CNC(=O)c2cccc3c2C(=O)c2ccc(N4CCC(C)CC4)cc2S3(=O)=O)cc1 -2.45%
CCCc1nc2ccccc2c(C(=O)OCC(=O)c2ccc3c(c2)NC(=O)CO3)c1CC -8.13%
CCN(CC)CCC(c1ccc2c(c1)OCO2)c1c(OC)cc(OC)c2c(-c3ccccc3)cc(=O)oc12 (configuration not stated) 13.4%
CC(=O)NCC(O)c1ccc([N+](=O)[O-])cc1 (configuration not stated) 12.7%
CCOc1ccc(NS(=O)(=O)c2ccc(Cl)c(C(=O)N(C)Cc3cccnc3)c2)cc1 10.8%
Cc1ccc(C(=O)OCC(=O)NCc2cc(C)c(O)c(C)c2)cc1S(=O)(=O)N1CCCCC1 14.2%
OCC[C@H]1C[C@@H](O)[C@H](O)[C@@]2(OCCc3ccccc32)O1 3.29%
COCCn1c(C)cc(C(=O)CSc2nnc(C3CC3)n2C2CC2)c1C -24.6%
CCOc1ccccc1NC(=O)CCS(=O)(=O)c1cccc2nsnc12 4.79%
CC(C)c1csc(CN2CCC(CO)(Cc3ccccc3)CC2)n1 0.256%
COCCn1c(C)cc(C(=O)CSc2ncnc3sc4c(c23)CCC4)c1C 9.53%
Cc1ccc(S(=O)(=O)NCCC(=O)NNC(=O)C2COc3ccccc3O2)cc1 (configuration not stated) -0.636%
O=C(NCCN1CCN(Cc2ccccc2)CC1)c1cc2c(=O)[nH]c3ccccc3c2s1 -24.6%
O=c1ccc2c(-c3ccccc3S(=O)(=O)O)c3ccc(O)c(O)c3oc-2c1O 13.3%
C/C(=N\NC(=S)NCc1ccccc1)C1CCCCC1 -10.6%
COc1ccc(F)cc1C(=O)COC(=O)c1n[nH]c(=O)c2ccccc12 -10.9%
Cc1cnc(NC(=O)CSc2nnc(-c3ccccc3)n2Cc2ccccc2)s1 8.7%
CC(C)(C)OC(=O)N1CCC(NC(=O)c2[nH]cnc2C(=O)N[C@@H](Cc2ccccc2)C(=O)OCc2ccccc2)CC1 20.4%
CCOc1ccc(S(=O)(=O)NCCC(=O)NCC2CCCO2)cc1 (configuration not stated) 6.91%
O=S(=O)(NCCS(=O)(=O)N1CCN(c2ccccc2)CC1)c1ccc(F)cc1 -7.02%
O=C(NC1CCN(Cc2ccccc2)CC1)c1c(F)cccc1F 24.1%
Cc1ccc2oc(=O)c3cnn(CC(=O)N4CCCCCC4)c3c2c1 -0.561%
CCCCCCn1c(CN2CCCC(C)C2)nc2c1c(=O)n(C)c(=O)n2C (configuration not stated) 2.89%
Cc1cc(-c2nnc(CCC(=O)NC(c3ccccc3)c3ccccc3)o2)no1 4.61%
Cc1ccc(NC(=O)Nc2cc(-c3ccccc3)nn2C)cc1Cl -13.2%
COc1ccc(-c2cc(C(=O)N(C)CC(=O)Nc3ccccc3Cl)c3ccccc3n2)cc1OC 1.05%
CCN1CCN(CCCCOc2ccccc2F)CC1 3.79%
COc1ccc(OC)c(CN2CCN(C(=O)CNC(=O)c3cc(C)cc(C)c3)CC2)c1 -4.53%
O=C(OCC(=O)N1CCCCCC1)c1cnc(Cl)c(Cl)c1 -0.916%
CCOC(=O)c1c(C)[nH]c2c1-c1ccccc1C(=O)C2=O -2.67%
O=C(CNS(=O)(=O)c1ccc2ccccc2c1)Nc1ccc(F)c(F)c1F 6.19%
Cc1ccc(/C=C/C(=O)OCC(=O)Nc2cccnc2Cl)cc1 13%
CC1(C)CC(=O)C=C(c2ccc3ncccc3c2)C1 -2.57%
O=C(Nc1ncc([N+](=O)[O-])s1)C1COc2ccccc2O1 (configuration not stated) 5.74%
CC(C)c1ccc(/C=C/C(=O)NCCCN2CCOCC2)cc1 -4.54%
Cc1ccc(NC(=O)COC(=O)CNC(=O)c2ccc(Cl)cc2Cl)cc1S(=O)(=O)N1CCOCC1 -10.2%
